In PubChem BioAssay (NCI) one finds growth data, which are given here for seven compounds.

About 83,000 compounds went through this panel and 20% of them were active in at least one assay; those are over-represented in the sample as a whole.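 Percent growth is the endpoint: 0 to 100 indicates growth inhibition (40 means 60% inhibition), 0 means no net growth, and negative values indicate cell death.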 Unmarked numbers belong to inactive results. Active and inactive are the calls of the source. How the source made its calls: active means growth percent below 10; inactive means the rest.

This experiment deals with M14 melanoma. The experiment can be described thus: NCI-60 one-dose screen, 48 h (100 = growth as untreated, 0 = no growth, -100 = all killed). The conditions noted are these: 10 µM unless noted.
For the compound `O=C(Nc1cccc(-n2cnc3cc(-c4ccc(O)cc4)ccc32)c1)C1CC1`, the growth is 40.5%.

Consider `COc1ccc(C2(SCCNCc3cc(N(C)C)ccn3)c3ccccc3C=Cc3ccccc32)cc1`, for which the growth is -44.7% (active).

In the case of `N/C(=N\c1nc2ccccc2s1)NC(=O)Nc1ccccc1Br`, the growth was 2.92% (active).

For the compound `COc1ccc(C2=NN(c3ccccc3)C(c3ccc(OC)c(OCc4ccccc4)c3)C2)cc1OC` (configuration not stated), the growth is 104%.

On to `CC1=C(C(=O)c2ccccc2)C(c2ccc(-n3cncn3)cc2)n2c(nc3ccccc32)N1` (configuration not stated), for which the growth was 99.2%.

`CN(C)CCCNC(=O)c1cc(NC(=O)c2cc(NC(=O)c3ccc(C#Cc4ccccc4)cc3)cn2C)cn1C`: the growth is -79.8% (active).

In the case of `COc1cccc(/C=C/c2nc3ccccc3c(=O)n2CC(=O)Nc2ccc(Cl)cc2)c1`, the growth is 76.3%.
